Experimental data taken from PubChem BioAssay (Tox21).
“And” between values parts separate entries of the source, which are not always exact repeats. Equal entries are not always repeated. The source holds several records for some structures; these can differ, active in one and inactive in another. The source made the active and inactive calls. Entries that show only a call come without a potency. Calls follow the shape of the dose curve; as a rule, active = well fitted curve in the direction sought with a large enough effect in the signal ratio in the repeat runs (not every such curve was filed as active); inconclusive = weak or mixed curves, or effect the other way; inactive = no such curve, though single readings can be large or run the other way; the % refers to the signal ratio.

molecular target: Estrogen receptor (Homo sapiens) (UniProt P03372); experiment: qHTS assay to identify small molecule antagonists of the estrogen receptor alpha (ER-alpha) signaling pathway (AID 743069); conditions: HEK293 ER-alpha-UAS-bla, beta-lactamase ratio, antagonist mode; series mostly up to 69.4 µM
From the text: National Center for Advancing Translational Sciences [NCATS]
NIH Chemical Genomics Center [NCGC]
U.S. Environmental Protection Agency [EPA]
National Institutes of Environmental Health Sciences [NIEHS]
National Toxicology Program [NTP]
U.S. Food and Drug Administration [FDA]
Estrogen receptor (ER), a nuclear hormone receptor, plays an important role in development, metabolic homeostasis and reproduction. Two subtypes of ER, ER-alpha and ER-beta have similar expression patterns with some uniqueness in both types. Endocrine disrupting chemicals (EDCs) and their interactions with steroid hormone receptors like ER causes disruption of normal endocrine function. To identify the compounds that inhibit ER signaling, an ER-alpha-UAS-bla GripTiteTM cell line (Invitrogen, Carlsbad, CA, USA) containing a beta-lactamase reporter gene under the control of an Upstream Activator Sequence (UAS) stably integrated into HEK293 cells was used to screen the Tox21 10K compound library.
Tox21 Assay Protocol Summary:
ER-alpha-bla cells were cultured in assay medium containing 2% charcoal stripped FBS overnight in the culture flasks before the assay was performed. The cells were dispensed at 5,000 cells/5 uL of assay medium per well into black wall/clear-bottom 1536-well plates using a Multidrop Combi (ThermoFisher Scientific, Waltham, MA) dispenser. After the assay plates were incubated at a 37C and 5% CO2 for 4 hr, 23 nL of compounds dissolved in DMSO, positive controls or DMSO only was transferred to the assay plate by a Pintool station (Kalypsys, San Diego, CA), followed by addition of 1 uL of 17beta-estradiol in assay medium using a Flying Reagent Dispenser (Aurora Discovery, San Diego, CA). The plates were incubated at 37C and 5% CO2 for 18 hr. Then 1 uL of LiveBLAzerTM B/G FRET substrate was added using a Flying Reagent Dispenser, the plates were incubated at room temperature for 2 hours, and fluorescence intensity was measured by an Envision plate reader (PerkinElmer, Shelton, CT).
Potency is read from the fitted curve at half-maximal effect.

Estrogen receptor (Homo sapiens), sequence (P03372 whole entry, looked up): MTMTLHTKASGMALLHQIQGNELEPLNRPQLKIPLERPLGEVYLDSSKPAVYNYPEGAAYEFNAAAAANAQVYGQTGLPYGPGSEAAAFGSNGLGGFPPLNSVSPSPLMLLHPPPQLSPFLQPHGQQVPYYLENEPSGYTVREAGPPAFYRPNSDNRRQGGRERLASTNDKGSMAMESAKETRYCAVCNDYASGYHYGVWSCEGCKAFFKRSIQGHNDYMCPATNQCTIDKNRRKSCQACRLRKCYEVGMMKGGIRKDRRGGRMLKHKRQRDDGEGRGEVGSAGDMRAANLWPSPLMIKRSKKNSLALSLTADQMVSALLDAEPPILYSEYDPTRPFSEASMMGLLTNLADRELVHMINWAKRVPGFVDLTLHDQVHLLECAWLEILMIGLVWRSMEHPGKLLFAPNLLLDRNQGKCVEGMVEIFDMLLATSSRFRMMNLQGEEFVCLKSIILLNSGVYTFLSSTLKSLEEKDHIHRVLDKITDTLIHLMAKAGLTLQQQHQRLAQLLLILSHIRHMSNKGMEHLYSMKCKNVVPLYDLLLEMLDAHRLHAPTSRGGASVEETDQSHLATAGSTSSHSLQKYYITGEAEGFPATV

Structure (SMILES) | Potency
CCC1(CC)C(=O)NC(=O)NC1=O | inactive
CCOC(=O)c1cncn1C(C)c1ccccc1 (stereo not given) | inactive
O=C(O)C(F)(F)C(F)(F)C(F)(F)C(F)(F)C(F)(F)F | inactive
CCc1ccccc1N | inactive
NP(N)(=O)NC(=O)c1ccc(F)cc1 | inactive
O=P(OCC(Br)CBr)(OCC(Br)CBr)OCC(Br)CBr (stereo not given) | 62.5 µM [inconclusive] (active) and 46.5 µM [inconclusive] (active)
C=CCOCC1CO1 (stereo not given) | inactive
CN(C)C(=O)Nc1cccc(OC(=O)NC(C)(C)C)c1 | inactive
Cc1cccc(C)c1NC1=NCCCS1 | inactive
CCCBr | inactive
CC(C)(C)NCC(O)c1ccccc1Cl (stereo not given) | inactive
c1ccc2c(c1)sc1ccccc12 | inactive
CC(C)OC(=O)Cc1ccccc1 | inactive
FC(Cl)(Cl)C(F)(Cl)Cl | inactive
NC(=O)CF | inactive
COc1cc(CC(C)N)c(OC)cc1Br (stereo not given) | inactive
CCN(C(C)=O)c1cccc(-c2ccnc3c(C#N)cnn23)c1 | inactive
CCCCC(CC)CO[N+](=O)[O-] (stereo not given) | inactive
OCCSSCCO | inactive
O=CC=O | inactive

Structure (SMILES) | Potency
CCCCC1C(=O)NC(=O)N(C2CCCCC2)C1=O (stereo not given) | inactive
CCCC[N+]1(C)[C@@H]2CC(OC(=O)[C@H](CO)c3ccccc3)C[C@H]1[C@@H]1O[C@@H]12 (stereo not given in full) | inactive
CC[N+]1(CCOC(=O)C(O)(c2ccccc2)c2ccccc2)CCCCC1 | inactive
NC(=S)c1c(Cl)cccc1Cl | inactive
C=C(C)C(=O)OCCCCOC(=O)C(=C)C | inactive
COC(=O)Cc1ccccc1 | inactive
CC(O)CN1CCN(CC(=O)[O-])CCN(CC(=O)[O-])CCN(CC(=O)[O-])CC1.[Gd+3] (stereo not given) | inactive
CCCC1CCCCN1 (stereo not given) | inactive
O=C(Cc1ccccc1)OCCc1ccccc1 | inactive
N#CC(C#N)=C(C#N)C#N | inactive
C[N+](C)(C)CC1CO1 (stereo not given) | inactive
CCC(C)(C)c1ccc(O)c(C(C)(C)CC)c1 | inactive
CCCCC(CC)COC(=O)c1c(Br)c(Br)c(Br)c(Br)c1C(=O)OCC(CC)CCCC (stereo not given) | inactive
CC(C)(c1ccccc1)c1cc(-n2nc3ccccc3n2)c(O)c(C(C)(C)c2ccccc2)c1 | inactive
NNCCO | inactive
CCCCCCCCCCCCCCCl | inactive
c1ccc2sc(SNC3CCCCC3)nc2c1 | inactive
CCC(C)(C)O | inactive
C=CC(=O)OCC | inactive
CN1C[C@H](C(=O)N[C@]2(C)O[C@@]3(O)[C@@H]4CCCN4C(=O)[C@H](Cc4ccccc4)N3C2=O)C=C2c3cccc4[nH]cc(c34)C[C@H]21 | 61.9 µM [cytotoxic] (active) and inactive
